Holding throughout (test): NCI-60 one-dose screen, 48 h (100 = growth as untreated, 0 = no growth, -100 = all killed)
Common to all, as to conditions: 10 µM unless noted

Test [1] concerns NCI-H23 lung.
In test [2] the test system is NCI-H226 lung.
The subject of test [3] is NCI-H322M lung.
Test [4] has as its system HOP-62 NSCLC.
Test [5] deals with NCI-H460 lung.
The test system of test [6] is NCI-H522 lung.
Test [7] has as its system A549/ATCC NSCLC.
The subject of test [8] is 786-0 renal.
Test [9] has as its system COLO 205 colon.
The test system of test [10] is DU-145 prostate.

The structures appear in SMILES notation. About 83,000 compounds went through this panel and 20% of them were active in at least one assay; those are over-represented in the sample as a whole.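 Assay: single dose, 48 h. Readout: percent growth (0 = no net growth; negative = cell death). Active: <10.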 A number with no mark means an inactive call. Calls of active or inactive are those of the source.

Consider `Cn1cc(-c2csc(-c3c[nH]c4ncccc34)n2)c2cc(F)cnc21`, for which the growth in [1] is 74%; in [2], 73.5%; in test [3], 70.7%; in [4] it was 79.5%; in [5], 61.3%; in [6] it was 86.8%. For the same compound, the growth in [7] is 85.3%; in test [8] it was 90.5%.

`Cc1cc(NCCCNc2ccnc3cc(Cl)ccc23)nc(N2CCN(C)CC2)n1`: the growth in test [1] was 95.1%; in test [2], 75.3%; in test [3], 56.4%; in [4], 62.7%; in [5], 24.1%; in test [6], 4.29% (active). The growth is 70.5% in test [7], 78.7% in test [8], 48.1% in test [9] and 78.2% in [10].

Take `COc1ccc2[nH]cc(/C=C3/C(=O)Nc4ccc(Cl)cc43)c2c1`: the growth in [1] is 37.8%; in test [2], 60.1%; in [3], 57.1%; in [4], 64.8%; in [5], 46.1%; in [6] it was -7.27% (active). The growth in test [7] was 56.6%; in test [8], 43.2%; in test [9] it was 63.8%; in [10], 47.6%.

Take `CN1CCN(CC(=O)Nc2nc3c(s2)Nc2cc(Cl)c(Cl)cc2NC3=O)CC1`: the growth is 106% in test [1]; 96.1% in [2]; 94.1% in [3]; 98.3% in test [4]; 104% in test [5]; 77% in test [6]. The growth in test [7] was 95.9%; in test [8] it was 99.2%; in [9], 107%; in test [10], 117%.

Take `Cc1cc2cn3c4cccnc4[nH]c(=O)c3c2cc1C`: the growth in [1] was 55.7%; in [2] it was 90.3%; in test [3], 91.8%; in test [4] it was 46.8%; in test [5], 4.12% (active); in [6], -75% (active). In addition, the growth in test [7] is 10.2%; in test [8] it was -14.5% (active).

In the case of `O=C(CCc1nnc2sc(Cc3ccccc3Cl)nn12)c1nc2ccccc2[nH]1`, the growth in [1] is 90.4%; in [2], 89.3%; in [3], 85.2%; in test [4], 92.1%; in [5], 99.5%; in [6], 96.6%. Further, the growth in test [7] is 100%; in [8], 85.8%.

`O=C(Nc1ccc(Nc2ccncc2)cc1)c1ccc(Nc2ccnc3ccc([N+](=O)[O-])cc23)cc1[N+](=O)[O-]`: the growth was 83% in [1]; 103% in test [2]; 89.5% in test [3]; 127% in [4]; 44.9% in [5]; 43.2% in [6]. Also, the growth was 35.2% in test [7], 50.1% in test [8], 122% in test [9] and 56.8% in test [10].

For the compound `O=C(CCc1nnc2sc(-c3ccc(Cl)cc3Cl)nn12)c1nc2ccccc2[nH]1`, the growth in [1] is -35.1% (active); in [2], -78.4% (active); in test [3], -54.7% (active); in [4], -56.9% (active); in [5], -57.8% (active); in [6], -74.7% (active). Also, the growth in test [7] was -46.1% (active); in test [8] it was -94.7% (active).

As to `COc1ccc(Nc2ccnc(NCCCNc3ccnc4cc(Cl)ccc34)n2)cc1`, the growth was 58.1% in [1]; 69.6% in [2]; 3.32% (active) in test [3]; 46.9% in test [4]; -56.5% (active) in test [5]; -55% (active) in [6]. In addition, the growth in test [7] was -14.5% (active); in test [8], -97.7% (active); in [9], -65% (active); in test [10], 22.4%.

On to `CCC1=C(c2ccc(OC)cc2)C(C)(C)Oc2cc(O)c(CN3CCCC3)cc21`, for which the growth is 68.1% in test [1]; 97.6% in [2]; 92% in test [3]; 71.4% in test [4]; 86.6% in test [5]; 41.5% in test [6]. The growth in test [7] is 85.1%; in test [8] it was 59%; in [9] it was 65.9%; in test [10], 93.8%.

Regarding `COc1ccc(-c2c3c(nn2-c2ccc(N)cc2)CCc2cnoc2-3)cc1OC`, the growth in test [1] is 93.4%; in [2], 95.8%; in test [3] it was 103%; in test [4], 104%; in [5], 101%; in test [6], 70.4%. Further, the growth was 85.2% in test [7] and 84.9% in [8].

Take `Cn1cc(-c2csc(-c3cn(C)c4ncccc34)n2)c2cc(Br)cnc21`: the growth in test [1] was 82%; in test [2] it was 101%; in test [3] it was 104%; in test [4] it was 100%; in test [5], 95.4%; in test [6] it was 98.7%. Moreover, the figures for the growth in test [7] and in test [8] were 87% and 93.8%, respectively.

With `COc1ccc(-c2oc3cc(O)c(OC)c(O)c3c(=O)c2OC)cc1O`, the growth was 16.1% in [1]; 73.5% in test [2]; 46.7% in test [3]; 43% in test [4]; 1.5% (active) in [5]; -30.3% (active) in test [6]. Also, the growth in test [7] was 19.7%; in [8], 23.2%; in test [9], 101%; in test [10] it was -18.4% (active).

For the compound `CC12CCCCC1C(C(N)=O)C(=O)O2` (configuration not stated), the growth in test [1] was 101%; in test [2], 118%; in test [3], 104%; in test [4], 109%; in test [5], 110%; in test [6], 108%. Besides, the values for the growth in test [7], in test [8] and in [9] were 106%, 101% and 112%, respectively.

As to `Cc1c(C(N)=O)sc2c1c(=O)n(Cc1ccccc1)c1nnc(S(=O)(=O)CC(=O)Nc3ccc(Cl)cc3)n21`, the growth in test [1] is 43.2%; in test [2], -4.71% (active); in test [3] it was 34.8%; in [4], -26.9% (active); in test [5], -20.8% (active); in test [6], 16.9%. Also, the growth in [7] is 28.5%; in [8] it was 3.47% (active); in [9], 47.2%; in test [10] it was 43.9%.
